Assay [1] deals with Lysosomal acid glucosylceramidase (Homo sapiens) (UniProt P04062). Nature of the assay: Glucocerebrosidase-p2 (AID 348; in the data active means potency below about 10 µM; further: potency means the concentration at half of the fitted maximal effect). The note with it: purified GBA, blue fluorogenic substrate, 40 min. Summed up: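 Compounds titrated from 0.6 nM upwards against 0.2 nM enzyme in pH 5.9 citric acid/KH2PO4, taurocholate, tween-20; blue fluorogenic substrate 80 uM, 40 min room temperature, stopped and read Ex 365/Em 440 for AC50.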

A short description of assay [2]: AP1 Signaling Pathway (AID 357).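 Further: ME-180 reporter cells stimulated with EGF at its EC50 level; on the % scale 0 is the no-effect control and ±100 the full control effect.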 The note with it: ME-180 AP-1-bla reporter, EGF-induced, beta-lactamase ratio, 5 h; at 7.69 µM (top of the series) unless noted. A digest of the protocol:
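Cells are seeded overnight, exposed to compound titrations and an EC50 level of EGF for 5 hours at 37 °C, then loaded with CCF4 dye for 2.5 hours. Beta-lactamase activity under the AP-1 element is read as a blue/green ratio.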

Assay [3] is described as follows: Stat Signaling Pathway (AID 446).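 Further: ME-180 cervical cancer cells given 40 pM IL-6 alongside compound; SIE-controlled beta-lactamase reporter measured as 460/530 nm FRET emission ratio; on the % scale 0 is the no-effect control and ±100 the full control effect.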 The note with it: ME-180 SIE beta-lactamase reporter, IL-6 stimulated, 5 h; at 7.69 µM (top of the series) unless noted. A digest of the protocol:
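Screening format detects activators and inhibitors alike: ME-180 SIE-bla cells stimulated at 40 pM IL-6 for 5 hrs with compound, then dual-emission beta-lactamase read at 405 nm excitation.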

Assay [4] addresses Glucocorticoid receptor (Homo sapiens) (UniProt P04150). Kind of assay: GR-EFC Redistribution (AID 451; calls by dose curve; further: potency means the concentration at half of the fitted maximal effect). The note with it: CHO-K1 GR-EFC translocation, beta-gal luminescence, 2 h. Summed up:
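CHO-K1 cells stably expressing nuclear-localized β-gal enzyme acceptor and GR fused C-terminally to the enzyme donor fragment; ligand-driven nuclear translocation restores β-gal by complementation. Compounds titrated up to 46 uM final, 2 h at 37 °C; luminescence read.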

Assay [5] deals with Mitogen-activated protein kinase 10 (Mus musculus) (UniProt Q61831). Nature of the assay: JNK3 AlphaScreen Assay (AID 530).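 Further: kinase came from lysate of stimulated human HepG2 cells; on the % scale 0 is the no-effect control and ±100 the full control effect.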 The note with it: JNK3 lysate, c-Jun phosphorylation; series mostly up to 57.1 µM. A digest of the protocol: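 JNK3 came from HepG2 lysates pre-activated with IL-1beta and TNF-alpha and phosphorylated biotinylated GST-cJun (1-79) at 10 uM ATP, pH 7.6, room temperature. Compounds were titrated. AlphaScreen signal used anti-phospho-cJun (Ser73) antibody.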

Assay [6] concerns the target 3',5'-cyclic-AMP phosphodiesterase 4B (Homo sapiens) (UniProt Q07343). Nature of the assay: qHTS Assay for Inhibitors of PDE-IV (AID 607; active means well fitted activation curve with a large enough effect in the main read-out, with a control signal flat, not every such curve was filed as active; further: % of control where 0% means no effect). The note with it: HEK293 ACTOne CNG channel cells, membrane potential fluorescence; series mostly up to 22.9 µM. Summed up: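 The readout is membrane depolarisation from a cAMP-sensing CNG channel, detected with a potential dye at ex 535/em 590. Cells were HEK293-derived (endogenous PDE-IV) at 1000 cells/well, titrated up to 22.9 uM final.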
(In general: qHTS replaces the single test concentration by a dilution series.)

The nature of assay [7]: qHTS Assay for Lipid Storage Modulators (AID 1519; calls by dose curve). The note with it: Drosophila S3 cells, BODIPY lipid droplet/cell ratio, laser cytometry, cells loaded with oleic acid; for activity change, negative = inhibition: at 57.5 µM (top of the series). Summed up:
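Cells seeded at 5,000 per well were treated with compounds over a concentration series and loaded with oleic acid (400 uM, as added). Lipid droplet fluorescence (488 nm excitation, 500-530 nm channel) was read by laser-scanning cytometry and normalized to 20 uM Triacsin C.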

The nature of assay [8]: Primary qHTS for small molecule stabilizers of the endoplasmic reticulum resident proteome: Secreted ER Calcium Modulated Protein (SERCaMP) assay (AID 1508630; active means well fitted inhibition curve with a large enough effect; further: on the % scale 0 is the no-effect control and ±100 the full control effect). The note with it: SH-SY5Y GLuc-SERCaMP (Gaussia luciferase released on ER calcium loss) secretion, thapsigargin, luminescence; series mostly up to 38.4 µM. Summed up: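 GLuc-SERCaMP-expressing SH-SY5Y cells, pretreated 16 h with compound, are challenged with thapsigargin to empty ER calcium stores; after 4 h, coelenterazine is added directly to the medium and luminescence is imaged.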

The mark [9] stands for this setting: measured here: cell count channel max response.
[10] abbreviates: measured here: lipid channel max response.

Results filed as inconclusive are left out. The source made the active and inactive calls. Unless noted, the call rests on the fitted dose curve; in most records, active means well fitted curve in either direction with a large enough effect (not every such curve was filed as active); inconclusive means small, poorly fitted or top-dose-only effect, or another doubt; inactive means flat fitted curve, though single readings scatter.

Sequence of Glucocorticoid receptor (Homo sapiens) (P04150 whole entry, looked up, the tested form may be a part): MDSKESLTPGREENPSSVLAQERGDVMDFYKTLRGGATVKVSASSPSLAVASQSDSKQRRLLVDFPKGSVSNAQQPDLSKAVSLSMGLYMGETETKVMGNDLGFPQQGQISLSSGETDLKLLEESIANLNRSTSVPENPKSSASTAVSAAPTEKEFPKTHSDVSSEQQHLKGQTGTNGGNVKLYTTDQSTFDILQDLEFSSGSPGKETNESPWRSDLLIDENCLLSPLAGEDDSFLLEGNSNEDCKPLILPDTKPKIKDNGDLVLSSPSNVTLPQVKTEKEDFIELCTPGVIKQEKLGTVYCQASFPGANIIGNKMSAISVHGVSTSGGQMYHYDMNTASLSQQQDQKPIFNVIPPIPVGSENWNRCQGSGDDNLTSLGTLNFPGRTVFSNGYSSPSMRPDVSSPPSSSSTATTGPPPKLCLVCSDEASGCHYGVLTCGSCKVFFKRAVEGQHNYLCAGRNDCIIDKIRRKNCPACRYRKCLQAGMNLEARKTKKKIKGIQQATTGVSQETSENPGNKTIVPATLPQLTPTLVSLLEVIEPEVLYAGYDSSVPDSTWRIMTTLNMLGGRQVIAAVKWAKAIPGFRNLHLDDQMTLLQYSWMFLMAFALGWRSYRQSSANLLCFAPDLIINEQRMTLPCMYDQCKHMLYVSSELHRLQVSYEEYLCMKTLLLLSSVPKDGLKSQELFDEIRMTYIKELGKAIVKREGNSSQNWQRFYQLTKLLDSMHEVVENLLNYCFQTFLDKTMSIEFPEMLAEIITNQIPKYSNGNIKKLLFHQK
Sequence of Lysosomal acid glucosylceramidase (Homo sapiens) (P04062 whole entry, looked up): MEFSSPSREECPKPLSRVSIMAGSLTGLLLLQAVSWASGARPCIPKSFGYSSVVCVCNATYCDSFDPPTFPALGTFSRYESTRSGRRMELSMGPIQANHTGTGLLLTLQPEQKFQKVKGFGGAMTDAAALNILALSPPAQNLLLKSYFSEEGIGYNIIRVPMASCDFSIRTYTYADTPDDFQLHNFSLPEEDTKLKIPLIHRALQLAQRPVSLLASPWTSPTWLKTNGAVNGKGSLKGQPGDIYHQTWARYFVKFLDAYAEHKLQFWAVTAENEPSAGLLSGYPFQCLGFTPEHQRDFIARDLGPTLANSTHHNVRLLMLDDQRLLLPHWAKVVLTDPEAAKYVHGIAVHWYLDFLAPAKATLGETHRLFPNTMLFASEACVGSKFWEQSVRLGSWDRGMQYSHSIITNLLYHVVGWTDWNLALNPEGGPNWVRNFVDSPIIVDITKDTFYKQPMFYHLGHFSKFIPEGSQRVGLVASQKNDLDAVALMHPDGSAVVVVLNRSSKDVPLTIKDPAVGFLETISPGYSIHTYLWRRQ
Sequence of 3',5'-cyclic-AMP phosphodiesterase 4B (Homo sapiens) (Q07343 whole entry, looked up): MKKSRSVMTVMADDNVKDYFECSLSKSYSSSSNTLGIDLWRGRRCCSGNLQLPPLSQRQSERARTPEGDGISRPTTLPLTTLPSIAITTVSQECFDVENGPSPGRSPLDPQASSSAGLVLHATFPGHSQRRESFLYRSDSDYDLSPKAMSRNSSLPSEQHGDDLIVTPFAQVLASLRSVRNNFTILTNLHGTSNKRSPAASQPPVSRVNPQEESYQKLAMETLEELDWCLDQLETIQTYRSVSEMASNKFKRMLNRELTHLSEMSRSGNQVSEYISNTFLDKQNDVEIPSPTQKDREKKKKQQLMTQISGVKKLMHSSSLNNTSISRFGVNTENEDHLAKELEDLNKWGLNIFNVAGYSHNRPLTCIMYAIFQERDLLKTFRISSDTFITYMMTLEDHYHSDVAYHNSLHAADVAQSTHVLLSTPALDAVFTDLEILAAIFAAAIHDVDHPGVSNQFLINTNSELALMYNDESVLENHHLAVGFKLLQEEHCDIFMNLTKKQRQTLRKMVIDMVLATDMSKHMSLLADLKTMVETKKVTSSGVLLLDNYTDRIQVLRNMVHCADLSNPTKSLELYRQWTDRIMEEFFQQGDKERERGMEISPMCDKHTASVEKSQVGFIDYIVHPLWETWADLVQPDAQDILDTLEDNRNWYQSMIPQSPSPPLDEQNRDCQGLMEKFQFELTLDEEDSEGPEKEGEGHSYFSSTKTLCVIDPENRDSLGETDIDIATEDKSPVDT

For the compound `COC(=O)N1CCC2(CCN(Cc3ccccc3)CC2)CC1`, the Potency in assay [1] was > 11.4 µM (inactive); in assay [4], > 46 µM (inactive). Moreover, the activity change, negative = inhibition in assay [2] is -5.32% (inactive); in assay [7], 2.47% (inactive). Also, in assay [3], the activity, negative = inhibition is -1.16% (inactive). In addition, the Potency entry in assay [5] and in assay [6] was “inactive” throughout. Moreover, the figures for the max response in assay [7] (setting [9]) and in assay [7] (setting [10]) were -0.656% and 4.63%, respectively. Moreover, in assay [8], the result was inactive.

Regarding `O=C(c1cc(C(F)(F)F)cc(C(F)(F)F)c1)N1CCC2(CCCN(c3ccccc3)C2)CC1`, the Potency was > 11.4 µM (inactive) in assay [1] and > 46 µM (inactive) in assay [4]. In addition, the activity change, negative = inhibition is 22.8% (inactive) in assay [2] and -18.4% (inactive) in assay [7]. For the same compound, the activity, negative = inhibition in assay [3] was 2.12% (inactive). Besides, the Potency result in assay [5] and in assay [6] was “inactive” in each case. Moreover, the max response in assay [7] (setting [9]) is 1.58%; in assay [7] (setting [10]) it was -14.9%. Besides, in assay [8], the result was inactive.

For `N#Cc1ccc(CN2CCC3(CCNCC3)CC2)cc1`, the Potency in assay [1] is > 11.4 µM (inactive); in assay [4], > 46 µM (inactive). The activity change, negative = inhibition in assay [2] was 1.45% (inactive); in assay [7], 1.87% (inactive). The activity, negative = inhibition in assay [3] was 2.48% (inactive). Further, the Potency entry in assay [5] and in assay [6] was “inactive” in each case. Also, the max response stood at 9.11% in assay [7] (setting [9]) and 14.9% in assay [7] (setting [10]). Moreover, in assay [8], the outcome was inactive.

`O=C(c1cc(C(F)(F)F)cc(C(F)(F)F)c1)N1CCC2(CCN(Cc3ccncc3)CC2)CC1`: the Potency in assay [1] was > 11.4 µM (inactive); in assay [4], > 46 µM (inactive). Moreover, the activity change, negative = inhibition is -22.8% (inactive) in assay [2] and 3.65% (inactive) in assay [7]. Besides, the activity, negative = inhibition in assay [3] is 6.58% (inactive). Also, the Potency entry in assay [5] and in assay [6] was “inactive” each time. For the same compound, the max response in assay [7] (setting [9]) was 7.35%; in assay [7] (setting [10]) it was 10.5%. For the same compound, the result in assay [8] was inactive.

Turning to `COC(=O)N1CCC2(CCN(Cc3ccc(C#N)cc3)CC2)CC1`, the Potency in assay [1] was > 11.4 µM (inactive); in assay [4] it was > 46 µM (inactive). Also, the activity change, negative = inhibition in assay [2] was -12.5% (inactive); in assay [7], 6.51% (inactive). Moreover, in assay [3], the activity, negative = inhibition was 21.3% (inactive). In addition, the Potency entry in assay [5] and in assay [6] was “inactive” each time. Further, the max response in assay [7] (setting [9]) is 5.74%; in assay [7] (setting [10]), 14.3%. Besides, the outcome in assay [8] was inactive.

For the compound `COCC(=O)N1CCC[C@@]2(CCN(c3ccncc3)C2)C1`, the Potency in assay [1] was > 11.4 µM (inactive); in assay [4], > 46 µM (inactive). The activity change, negative = inhibition was -10.7% (inactive) in assay [2] and 1.37% (inactive) in assay [7]. The activity, negative = inhibition in assay [3] was 5.19% (inactive). The Potency entry in assay [5] and in assay [6] was “inactive” each time. The max response is -0.218% in assay [7] (setting [9]) and 3.63% in assay [7] (setting [10]). The outcome in assay [8] was inactive.

Consider `O=C(c1ccncc1)N1CCC2(CCCN(c3ccncc3)C2)CC1`, for which the values for the Potency in assay [1] and in assay [4] were > 11.4 µM (inactive) and > 46 µM (inactive), respectively. Moreover, the figures for the activity change, negative = inhibition in assay [2] and in assay [7] were -3.65% (inactive) and 0.736% (inactive), respectively. Moreover, in assay [3], the activity, negative = inhibition was -4.53% (inactive). Also, the Potency entry in assay [5] and in assay [6] was “inactive” throughout. Further, the max response in assay [7] (setting [9]) was -10.7%; in assay [7] (setting [10]) it was -8.67%. In assay [8], the result was inactive.

`CC(C)CN1CC2(CCN(C(=O)c3ccco3)CC2)C1`: the Potency is > 11.4 µM (inactive) in assay [1] and > 46 µM (inactive) in assay [4]. Moreover, the activity change, negative = inhibition is 6.73% (inactive) in assay [2] and -2.08% (inactive) in assay [7]. Also, in assay [3], the activity, negative = inhibition was -3.41% (inactive). In addition, the Potency entry in assay [5] and in assay [6] was “inactive” in each case. The max response in assay [7] (setting [9]) was 8.53%; in assay [7] (setting [10]) it was 7.7%. Further, in assay [8], the outcome was inactive.

Source of the values: PubChem BioAssay (NCATS).
